Source: PubChem BioAssay
An excerpt weighted towards active compounds, which were near 5% of everything screened.
HEK293 cAMP cs – counter-screen for TSHR agonists: cAMP increase in parental HEK293 | parental HEK293 CNG cAMP sensor, membrane potential fluorescence | Potency, µM (doses to about 57.1 µM), for the others: at the top dose activation, usual class: activators | hit rate 2.5% among 73,000 | AID 938; note: % of control where 0% means no effect; nearly all actives have a fitted effect of over 55% in size
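Parental HEK 293 cells stably expressing a modified CNG channel (no TSHR) report cAMP rise as membrane depolarization. Membrane potential dye with 100 uM RO 20-1724 was loaded for 60 min at room temperature, then compound added for 30 min; fluorescence read at 590 nm.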
TSHR agonist – agonists of human thyroid stimulating hormone receptor; AID 926; Potency, µM (titrated, usually from 57.1 µM), without a hit: at the highest dose activation, hits mostly activators; P16473; HEK293-CNG-TSHR cells (CNG channel as cAMP sensor), membrane potential dye, cAMP; hit rate 0.48% among 73,000; active = well fitted activation curve with a large enough effect in the main read-out, with a control signal flat, not every such curve was filed as active; inconclusive = small, poorly fitted or top-dose-only effect, or a change in a side signal; inactive = no such curve, though single readings can be large or run the other way; % of control where 0% means no effect;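 note: the control signal comes from parental cells without the receptor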
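cAMP rise detected as CNG-channel membrane depolarization by fluorescent dye (emission 590 nm), 30 min after compound, following 60 min dye loading containing 100 uM RO 20-1724 at room temperature. Cells: TSHR/CNG HEK 293, with parental CNG HEK 293 as control.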
Casp7 inh – caspase-7 (human) inhibition, allosteric or competitive; P55210; recombinant caspase-7, Ac-DEVD-AFC fluorescence rate; Potency, µM (highest dose often 57.5 µM), for inactives: top-dose activity change, negative = inhibition, most hits filed as inhibitors; hit rate 0.02% among 75,000; AID 889; active = well fitted inhibition curve with a large enough effect in the main read-out, with a control signal flat, not every such curve was filed as active; inconclusive = small, poorly fitted or top-dose-only effect, or a change in a side signal; note: % of control where 0% means no effect
Target sequence (P55210 24-198 limits assumed): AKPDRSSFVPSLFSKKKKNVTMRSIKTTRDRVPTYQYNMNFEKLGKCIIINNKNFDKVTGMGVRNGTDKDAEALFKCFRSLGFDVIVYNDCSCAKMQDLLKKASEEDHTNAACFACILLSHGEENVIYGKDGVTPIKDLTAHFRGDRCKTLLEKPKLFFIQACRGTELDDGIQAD
Target sequence (P55210 207-303 limits assumed): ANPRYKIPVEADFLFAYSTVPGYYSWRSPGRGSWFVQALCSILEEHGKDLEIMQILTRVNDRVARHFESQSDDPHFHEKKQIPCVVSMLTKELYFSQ
Caspase-1 inhib – caspase-1 (human) inhibition, allosteric or competitive | P29466 | Caspase-1 enzyme, Ac-WEHD-AFC fluorogenic rate | Potency, µM (series often up to 57.5 µM), for the others: at the highest dose activity change, negative = inhibition, most hits filed as inhibitors | hit rate 0.03% among 75,000 | AID 900;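 note: plate controls were vehicle for no effect and no substrate for full effect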
USP2a inh – USP2a (human) protease inhibition; O75604; USP2a enzymatic assay, qHTS inhibition; Potency, µM (highest dose often 38.3 µM), for inactives: top-dose activity change, negative = inhibition, hits mostly inhibitors; hit rate 0.1% among 60,000; AID 927; note: nearly all actives have a fitted effect of over 60% in size
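USP2 core (20nM final) preincubated 30 min RT with compound, then Ub-PLA2 20nM and NBD C6-HPC 20uM final added; buffer 20mM Tris-HCl pH 8.0, 2mM CaCl2. Fluorescence Ex 460/Em 535 read at 0 and 2.5 h; normalized to NEM.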
CRE Fsk mod – CRE-bla signaling modulation under forskolin stimulation. hit rate 2.5% among 71,000. Potency, µM (titrated, usually from 38.2 µM), without a hit: top-dose activity change, negative = inhibition, most hits filed as activators. AID 662. CHO CRE-bla reporter (cAMP response element driving beta-lactamase), forskolin EC10, beta-lactamase ratio; active = well fitted activation curve with a large enough effect in the signal ratio, with a control signal flat, not every such curve was filed as active; inconclusive = small, poorly fitted or top-dose-only effect, or effect the other way, or a change in a side signal; the % refers to the signal ratio; note: % of control where 0% means no effect
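Cells were plated overnight at 37 °C, exposed to compound titrations plus EC10 NKH 477 for 3 h, then given CCF4 dye for 2 h at room temperature. Blue/green (460/530 nm) ratio was converted to %Activity and AC50 values calculated.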
The depositor's hits bear a star; ? = inconclusive; nt = no result shown; [ ] = another dose, or the depositor's remark. Unless noted, calls come from the whole dose curve; as a rule, active = well fitted curve in the direction sought with a large enough effect; inconclusive = small, poorly fitted or top-dose-only effect, or another doubt; inactive = no such curve, though single readings can be large; an effect the other way counts as inactive or inconclusive. Potency is the fitted concentration of half-maximal effect.

SMILES	HEK293 cAMP cs	TSHR agonist	Casp7 inh	Caspase-1 inhib	USP2a inh	CRE Fsk mod
COc1ncc2nc(-c3ccccc3)c(=O)n(Cc3cccs3)c2n1	26%	9%	-28%	?	99%	13µM*
CC(C=O)Cc1ccc(C(C)(C)C)cc1 (stereo unspecified)	?	?	-2%	-3%	nt	0%
N#C/C(=C\c1ccc(O)c(O)c1)C(=O)NCCCCc1ccccc1	8%	-5%	-8%	-2%	nt	?
CC(C)C(C)C	-15%	?	0%	-8%	nt	-1%
OC1(C(O)(c2ccc(-c3ccccc3)cc2)c2ccc(-c3ccccc3)cc2)CCCCC1	2%[11.4 µM]	-1%[11.4 µM]	-3%[11.5 µM]	-1%[11.5 µM]	nt	-4%[7.6 µM]
Cc1ccc(C(=O)N2CCN(c3ccccc3)CC2)cc1C	25µM*	?	-3%	-8%	2%	0%
CCOC(=O)C1=C(C)Nc2nc(SC)nn2C1c1ccc(C(=O)OC)cc1 (stereo unspecified)	12%	16µM*	0%	-1%	-4%	?
Cn1cnc([N+](=O)[O-])c1SCC(=O)O	6%[11.4 µM]	-5%[11.4 µM]	2%[11.5 µM]	2%[11.5 µM]	nt	-13%[7.6 µM]
COCCn1c(-c2cc(OC)c(OC)c(OC)c2)nc2nc3ccccc3nc21	0%	-2%	-1%	-3%	3%	?
O=C(NCc1ccco1)c1cc2cc3ccc(Cl)cc3nc2o1	5%	-4%	1%	-1%	-7%	2µM*
COC(C1CCCCC1)C(C)C(OCc1cccc(Br)c1)C(C)CO (stereo unspecified)	1%[11.4 µM]	5%[11.4 µM]	-2%[11.5 µM]	0%[11.5 µM]	nt	nt
CC1=C(C(=O)Nc2ccccc2)C(c2ccco2)C(C#N)=C(SCC(=O)OC(C)C)N1 (stereo unspecified)	20µM*	?	-7%	-9%	28%	?
COc1ccc(-c2cc(C(F)(F)F)nc(SCC(=O)Nc3cc(C)on3)n2)cc1OC	20%	6%	-5%	-11%	25%	2µM*
C[C@@H]1/C=C\CC(=O)OC[C@H](C)C(=O)N2CCC[C@@H]2C(=O)OC1	3%[11.4 µM]	7%[11.4 µM]	1%[11.5 µM]	-1%[11.5 µM]	nt	nt
Cc1nnc(OCc2nc3ccccc3n2C)c2ccccc12	-20%	-5%	-1%	-3%	10%	2.5µM*
CCC(c1nnnn1Cc1ccc(F)cc1)N1CCN(C2CCCCC2)CC1 (stereo unspecified)	0.63µM*	?	-3%	-3%	53%	-2%
C=Cc1ccccc1Cl	13%	3%	1%	-6%	nt	-5%
O=C(CCN1CCCCC1)c1csc2ccccc12	-2%[11.4 µM]	4%[11.4 µM]	0%[11.5 µM]	3%[11.5 µM]	nt	-15%[7.6 µM]
C=CCNS(=O)(=O)c1ncnc2nc[nH]c12	1%[11.4 µM]	2%[11.4 µM]	0%[11.5 µM]	1%[11.5 µM]	nt	?
COC(=O)[C@@]1(Cc2ccc(OC)cc2)[C@H]2c3cc(C(=O)N4CCCC4)n(Cc4ccccn4)c3C[C@H]2CN1C(=O)c1ccccc1	?	?	-4%	0%	nt	-10%
CCOC(=O)c1c(NC(=O)c2nn(CC)cc2Br)c(C#N)cn1-c1ccccc1	24%	13%	0%	-2%	22%	2.5µM*
CCn1c(SCC(=O)OC)nc2sc3c(c2c1=O)CCC3	13%	25%	-14%	0%	nt	13µM*
CCOC(=O)c1[nH]c2ccc(OC)cc2c1NC(=O)CN1CCC2(CC1)OCCO2	-6%	1%	1%	-2%	11%	10µM*
Cc1sc(NC(=O)CSc2nc(N)n(CC(=O)c3ccccc3)n2)c(C#N)c1C	1%	9%[11.4 µM]	-2%	0%	43%	5µM*
CC(C)CO/N=C1/C[C@@H](O)[C@@H](O)[C@@H]2[C@@H]3C(=O)N([C@@H](C)c4ccccc4)C(=O)[C@H]3CC[C@@H]12	-9%[11.4 µM]	-4%[11.4 µM]	-2%[11.5 µM]	1%[11.5 µM]	nt	nt
N#Cc1nc(COc2ccc(F)cc2)oc1N1CCN(Cc2ccccc2)CC1	6.3µM*	?	-2%	0%	-4%	24%
Cc1cc(C)c2c(=O)[nH]c(SCC(=O)Nc3ccccc3)nc2n1	22%	nt	4%	0%	-4%	5µM*
CCNc1ncc2nc(-c3cn(C)c4ccccc34)c(=O)n(C)c2n1	6%	7%	?	?	175%	?
